Most compounds without a hit are left out; they make up all but 3.4% or so of the library.
ADAM17 inh – ADAM17 inhibition, QFRET primary screen; inhibition, % at 6.95 µM; AID 720648; hit rate 0.83% among 370,000; recombinant ADAM17, EDANS/DABCYL FRET peptide cleavage; P78536;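 active means inhibition above the mean of compounds lying between control limits plus 3 SD, set per campaign, cut at about 8.5% in these data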;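 further: 0% = DMSO-only wells as the low control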
HGIII-sPLA2 inh – Inhibits HGIII-sPLA2 liposome hydrolysis, primary screen; QFRET BODIPY PC-A2 liposome hydrolysis, fluorescence; hit rate 0.56% among 370,000; inhibition, % at 12.2 µM; AID 743126; Q9NZ20;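 active means inhibition above mean plus 3 SD of compounds lying within the high and low control bounds, cut at about 19% in these data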;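 further: 0% = median of test compound wells and 100% = no enzyme DMSO wells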
ADAM10 inh – inhibitors of human ADAM10. O14672. recombinant ADAM10, EDANS/DABCYL FRET peptide cleavage, 3 h. inhibition, % at 7 µM. hit rate 0.62% among 370,000. AID 720582;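 active means inhibition above a per-campaign cutoff equal to the mean of compounds falling between control-based bounds plus 3 SD, cut at about 20% in these data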;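 further: 0% = DMSO wells while the 100% control is not disclosed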
PLCg1 inh – inhibitors of human phospholipase C gamma1; P19174; purified PLC-gamma1, fluorogenic substrate, fluorescence; inhibition, % at 12.2 µM; hit rate 0.84% among 370,000; AID 720700; in the data active means inhibition above about 9.5%
PLC-beta3 inh – inhibitors of human phospholipase C beta3; hit rate 0.18% among 370,000; inhibition, % at 12.2 µM; Q01970; Purified PLC-beta3, fluorogenic substrate, fluorescence; AID 720704; in the data active means inhibition above about 11%;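 further: 0% = median of compound wells on plate and 100% = full blocker control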
KLK7 zymogen act – activators of human kallikrein-7 zymogen; hit rate 0.9% among 370,000; AID 652039; activation, % at 7 µM; purified proKLK7, EDANS-DABCYL substrate fluorescence; 100% is mature enzyme control, 0% vehicle;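 active means activation above the mean of all tested compounds plus 3 SD, computed per campaign excluding outliers beyond control limits, cut at about 13% in these data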
ADAM10 ctr – counter-screen for ADAM17 exosite inhibitors: inhibitors of human ADAM10; shares compounds with ADAM17 inh; recombinant ADAM10, EDANS/DABCYL FRET peptide cleavage, 3 h; inhibition, % at 6.95 µM; hit rate 47% among 2,900; AID 743256;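 active means mean inhibition over the triplicate runs exceeds the activity threshold set in the earlier primary screen, cut at about 20% in these data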;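 further: 0% = DMSO wells and 100% = marimastat wells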
ADAM17 confirm – confirmation of inhibitors of human ADAM17; hit rate 65% among 2,900; inhibition, % at 6.95 µM; shares compounds with ADAM17 inh; recombinant ADAM17, EDANS/DABCYL QFRET peptide cleavage;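 active means mean inhibition across replicates above the hit cutoff set in the primary screen, cut at about 8.5% in these data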;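 further: 0% = DMSO wells and 100% = marimastat wells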
Starred values were filed as active, the others as inactive.

What do the screens show for `CCN1C(=O)C(CC(=O)Nc2ccc(Br)cc2)N(CCCc2ccccc2)C1=S` (configuration not stated)?
ADAM17 inh: 9.0*; HGIII-sPLA2 inh: -7.6; ADAM10 inh: 17.6; PLCg1 inh: 8.5; PLC-beta3 inh: 9.0; KLK7 zymogen act: 0.3; ADAM10 ctr: 35.0*; ADAM17 confirm: 19.7*

What do the screens show for `CCn1c(Cn2nnc(-c3ccccc3)n2)nnc1SCC(=O)N1CCOCC1`?
ADAM17 inh: 2.0; HGIII-sPLA2 inh: -1.0; ADAM10 inh: 1.1; PLCg1 inh: 4.1; PLC-beta3 inh: 3.3; KLK7 zymogen act: 0.2

How did CCOc1cc(/C=C2\SC(=S)N(Nc3ccccc3)C2=O)ccc1O do in these assays?
ADAM17 inh: 9.5*; HGIII-sPLA2 inh: -15.0; ADAM10 inh: 17.5; PLCg1 inh: -84.7; PLC-beta3 inh: -103.5; KLK7 zymogen act: 0.3; ADAM10 ctr: 31.1*; ADAM17 confirm: 14.3*

What do the screens show for `O=C(CC1SC(=O)N(c2ccccc2)C1=O)Nc1ccccc1` (configuration not stated)?
ADAM17 inh: 9.3*; HGIII-sPLA2 inh: -8.3; ADAM10 inh: 11.8; PLCg1 inh: 5.7; PLC-beta3 inh: -0.3; KLK7 zymogen act: -0.3; ADAM10 ctr: 1.0; ADAM17 confirm: 16.0*

What do the screens show for `O=C(COc1ccccc1Br)N1CCN(C(=O)c2cccs2)CC1`?
ADAM17 inh: 8.8*; HGIII-sPLA2 inh: -2.4; ADAM10 inh: 7.4; PLCg1 inh: 13.6*; PLC-beta3 inh: -3.8; KLK7 zymogen act: 0.0; ADAM10 ctr: 12.7; ADAM17 confirm: 9.3*

How did O=C(Nc1cc([N+](=O)[O-])ccc1Cl)C(Sc1ccccc1)c1ccccc1 (configuration not stated) do in these assays?
ADAM17 inh: 4.6; HGIII-sPLA2 inh: -9.9; ADAM10 inh: 10.0; PLCg1 inh: -1.2; PLC-beta3 inh: 1.9; KLK7 zymogen act: -0.2

Results for O=S(=O)(c1ccc(F)cc1)N1CCC(c2nc3ccccc3o2)CC1 ?
ADAM17 inh: -1.8; HGIII-sPLA2 inh: 5.7; ADAM10 inh: -1.8; PLCg1 inh: 0.8; PLC-beta3 inh: 1.1; KLK7 zymogen act: 0.2

Results for COc1ccc(C2C(C(=O)Nc3ccc(F)cc3)CCC(=O)N2c2ccc(OC)cc2)cc1 (configuration not stated) ?
ADAM17 inh: -0.1; HGIII-sPLA2 inh: -9.5; ADAM10 inh: -0.4; PLCg1 inh: 0.5; PLC-beta3 inh: 0.9; KLK7 zymogen act: 0.1

How did O=C(CSC1CC(=O)N(CCc2ccccc2)C1=O)Nc1ccc(Br)cc1 (configuration not stated) do in these assays?
ADAM17 inh: 9.3*; HGIII-sPLA2 inh: -43.0; ADAM10 inh: 12.0; PLCg1 inh: 3.2; PLC-beta3 inh: 1.3; KLK7 zymogen act: -0.5; ADAM10 ctr: 10.4; ADAM17 confirm: 7.6

Results for COc1ccc(CCN2C(=S)N(c3ccccc3)C(=O)C2CC(=O)O)cc1OC (configuration not stated) ?
ADAM17 inh: -0.3; HGIII-sPLA2 inh: -20.3; ADAM10 inh: 8.3; PLCg1 inh: -0.4; PLC-beta3 inh: 0.3; KLK7 zymogen act: -0.2

Results for Cc1cc(S(=O)(=O)Nc2ccc(C(=O)N3CCN(c4ccccc4O)CC3)cc2)ccc1F ?
ADAM17 inh: 10.0*; HGIII-sPLA2 inh: -40.1; ADAM10 inh: 17.3; PLCg1 inh: 4.4; PLC-beta3 inh: -0.1; KLK7 zymogen act: 0.3; ADAM10 ctr: 15.6; ADAM17 confirm: 8.6*

Results for O=C(NC1CCN(C(=O)NC2CCCCC2)CC1)c1ccco1 ?
ADAM17 inh: -2.8; HGIII-sPLA2 inh: -0.1; ADAM10 inh: 11.8; PLCg1 inh: 5.9; PLC-beta3 inh: 4.9; KLK7 zymogen act: 0.0

What do the screens show for `O=c1cc(-c2ccccc2Cl)oc2cccc(O)c12`?
ADAM17 inh: 1.4; HGIII-sPLA2 inh: 12.5; ADAM10 inh: -2.0; PLCg1 inh: 5.2; PLC-beta3 inh: 0.5; KLK7 zymogen act: -0.2

Screening data as filed in PubChem BioAssay.
